# The whole screen tested about 360,000 compounds, of which about 7,500 (2.1%) were called active. Another 20% or so got no clear call; they are omitted. The sample holds actives, similar compounds and a random draw of the others, so the mix is not that of the screen. Calls follow the shape of the dose curve; as a rule, active = well fitted inhibition curve with a large enough effect; inconclusive = small, poorly fitted or top-dose-only effect, or effect the other way; inactive = flat fitted curve, though single readings scatter.
# Assay: Nrf2 qHTS screen for inhibitors; also: nearly all actives have a fitted effect of over 60% in size
# Conditions: A549 ARE-Fluc reporter, luciferase luminescence, 18-24 h; series mostly up to 46 µM; activity change, negative = inhibition: at the top concentration
# Outline: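 Quantitative HTS in A549 cells stably bearing an antioxidant response element-firefly luciferase construct. Inhibition of Nrf2-driven transcription was scored by luminescence after 18-24 h of compound exposure at 37 °C.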
# % is scaled to controls: 0 for no effect and ±100 for the full control effect; potency is read from the fitted curve at half-maximal effect.
SMILES,"activity change, negative = inhibition",Potency
CC(C)NC(=S)N1CCN(C(c2ccccc2)c2ccccc2)CC1,13.5% (inactive),–
CCn1c2ccccc2c2cc(CN3CCN(Cc4cccc(Cl)c4)CC3)ccc21,1.46% (inactive),–
O=C(NCC1CCCCC1)c1cc(S(=O)(=O)N2CCCCC2)ccc1N1CCOCC1,-13.3% (inactive),–
Cc1cc(C)cc(NS(=O)(=O)c2cc3c(cc2C)NC(=O)CO3)c1,18.1% (inactive),–
CCc1ccnc(NC(=O)Nc2ccc(OCc3ccccc3)cc2)c1,-9.72% (inactive),–
C(=N\N1CCN(c2ccccn2)CC1)/C1=C(N2CCOCC2)C(=C/c2ccccc2)/CC1,2.38% (inactive),–
C/C(=N\NC(=O)Cc1ccc(Cl)cc1)c1ccccn1,–,3.26 µM (active)
Cc1cc(C(=O)NC2CC(C)(C)Cc3c2cnn3-c2ccccc2)n[nH]1 (stereo not given),13.6% (inactive),–
Cc1cc(C)n(-c2c(F)c(F)c(COC(=O)c3ccccc3)c(F)c2F)n1,5.92% (inactive),–
O=C(CC1SC(=Nc2ccccc2)N(Cc2ccccn2)C1=O)Nc1cccc(Cl)c1 (stereo not given),–,25.9 µM (active)
CCc1ccc(CN(C)C(C)C(=O)Nc2ccc(S(=O)(=O)N3CCCC3)cc2)cc1 (stereo not given),-9.67% (inactive),–
COc1cc(/C=C/C(=O)OCC(=O)N2CCOCC2)ccc1OCC#N,9.99% (inactive),–
COc1cccc(-c2nnc3n(CCc4ccccc4)c(=O)c4ccccc4n23)c1O,9.52% (inactive),–
Cc1ccc(-c2cn3c(n2)sc2cc(C(=O)NCCCc4ccccc4)ccc23)cc1,13.8% (inactive),–
Cc1n[nH]c(C)c1S(=O)(=O)N1CCCC(C(=O)NCC2COc3ccccc3O2)C1 (stereo not given),-12.5% (inactive),–
CC(=O)OCC1(O)CC23CCC4c5ccoc5CCC4(C)C2CCC1C3 (stereo not given),-16.8% (inactive),–
CCCCN(CC)CCCNC(=O)CS(=O)(=O)Cc1nc(-c2cccc(OC)c2)oc1C,15.6% (inactive),–
CCOC(=O)Cc1csc(NC(=O)Nc2ccccc2)n1,5.68% (inactive),–
CCOc1cccc(NC(=O)CSc2ncc(-c3ccc(Cl)cc3)[nH]2)c1,10.8% (inactive),–
CCCCN(C(=O)CSCc1ccc(C)cc1)c1c(N)n(Cc2ccccc2)c(=O)[nH]c1=O,-11.8% (inactive),–
COc1ccccc1Nc1nc(N)nc(N)c1S(=O)(=O)c1ccccc1,1.76% (inactive),–
COc1ccc(-c2noc(CCC(=O)N(C)c3ccccc3C)n2)cc1,–,20.6 µM (active)
O=C(O)c1ccc(Cn2c(SCc3ccc(F)cc3)nc3ccncc32)cc1,5.55% (inactive),–
O=S1(=O)N=C(Oc2cccc(Br)c2)c2ccccc21,-1.46% (inactive),–
COc1ccc(C2Nc3cccc(OC)c3C(=O)N2Cc2ccccc2)cc1COc1ccc(NC(C)=O)cc1 (stereo not given),-11.2% (inactive),–
COc1ccccc1N1CC(C(=O)Nc2ccc(S(=O)(=O)N3CCOCC3)cc2)CC1=O (stereo not given),2.1% (inactive),–
COc1ccccc1-c1cc(C(F)(F)F)nc(S(=O)(=O)CCCC(=O)Nc2ccc(F)cc2F)n1,10.4% [at 9.27 µM] (inactive),–
Cc1cccc(-n2c(SCC(N)=O)nc3c(c2=O)C2(CCCCC2)Cc2ccccc2-3)c1,–,20.6 µM (active)

SMILES,"activity change, negative = inhibition",Potency
CCCNC(=O)c1ccc(N2CCC3(CC2)CC(c2ccc(Cl)cc2)=NO3)c([N+](=O)[O-])c1,–,23.1 µM (active)
CCOC(=O)c1c(C)[nH]c(C)c1S(=O)(=O)N(C)CC(=O)N1CCN(c2ccccc2)CC1,-24.4% (inactive),–
O=c1c2ccccc2n(Cc2cccc(Cl)c2)c(=O)n1Cc1ccccc1,-5.53% [at 9.27 µM] (inactive),–
Cc1ccccc1C(=O)N(Cc1ccc(N(C)C)cc1)CC1CCCO1 (stereo not given),-10.2% (inactive),–
Oc1c(Cl)cc(Cl)c(Cl)c1Cc1c(O)c(Cl)cc(Cl)c1Cl,–,14.6 µM (active)
O=C1N(Cc2ccccc2)c2ccc(Cl)cc2C1(O)c1c[nH]c2ccccc12 (stereo not given),1.03% (inactive),–
COc1cc(C(=O)NCC2(c3ccccc3)CCCC2)ccc1OC(C)C,-3.66% (inactive),–
Cc1ccc2[nH]cc(CCNC(=O)C3CCCCC3)c2c1,-15.9% (inactive),–
Cc1ccc(S(=O)(=O)c2cn(Cc3ccccc3)c3cc(N4CCCC4)c(F)cc3c2=O)c(C)c1,-14.6% (inactive),–
COc1ccc(C/C(C)=N/NC(=O)c2ccncc2)cc1,9.67% (inactive),–
CC1CCCCN1S(=O)(=O)c1ccc(S(=O)(=O)N(CC(=O)Nc2ccccc2)Cc2cccs2)cc1 (stereo not given),-9.35% (inactive),–
CCc1ccc(-n2c(SCc3cc(=O)n4cc(Br)ccc4n3)nc3[nH]ncc3c2=O)cc1,–,16.4 µM (active)
CC1CCN(S(=O)(=O)c2ccc3c(ccn3CCC(=O)NCc3ccc(N(C)C)cc3)c2)CC1,-6.81% (inactive),–
CCCn1c(C)cc(-c2csc(NC(=O)CCc3nc4ccccc4c(=O)[nH]3)n2)c1C,-5.04% (inactive),–
O=S(=O)(c1ccc(SCc2ccc(Br)cc2)nc1)N1CCOCC1,-4.56% (inactive),–
O=C(Nc1cccc(C(=O)NC2CC2)c1)c1ccc(F)c(S(=O)(=O)N2CCOCC2)c1,-9.02% (inactive),–
N#Cc1nc(COc2ccc(-c3ccccc3)cc2)oc1NCc1cccnc1,–,13 µM (active)
Cc1ccc(Cl)cc1N1CCN(C(=O)c2cn(C)c3ccc(S(=O)(=O)N(C)C4CCCCC4)cc3c2=O)CC1,25.6% (inactive),–
COCC(=O)N(C)[C@H]1C[C@H]2c3cc(Oc4ccccc4C)ccc3CCN2C(=O)[C@H]1[C@H](C)O,0.467% (inactive),–
NC(=O)C1CCN(C(=O)c2ccc(C(F)(F)F)cc2)CC1,-15.4% (inactive),–
CSc1ncc(Cl)c(C(=O)Nc2ccc(S(=O)(=O)N3CCCC(C)C3)cc2)n1 (stereo not given),-10.8% (inactive),–
O=C1OC(OC(=O)c2ccccc2Br)C(N2CCOCC2)=C1Cl (stereo not given),-22.5% (inactive),–
CCOC(=O)c1cccc(NS(=O)(=O)c2c(C(=O)N3CCCCCC3)c(C)n(C)c2C)c1,5.58% (inactive),–
FC(F)(F)c1cc(Nc2nc3ccccc3c3nncn23)ccc1Cl,-2.38% (inactive),–
CCOc1ccc(-c2cc3nc(C4CCN(C(=O)OC(C)(C)C)CC4)c(C(=O)Nc4cccc(CC)c4)cn3n2)cc1,12.9% (inactive),–
Cc1cc(Br)ccc1NC(=O)Cn1cnc2sc(C)c(S(=O)(=O)N3CCN(C)CC3)c2c1=O,4.06% [at 9.27 µM] (inactive),–
CCCOC(=O)c1[nH]c2c(c1C)C(=O)CC(c1cc(OC)c(OC)c(OC)c1)C2 (stereo not given),–,16.4 µM (active)

# Source: PubChem BioAssay AID504444 (National Center for Advancing Translational Sciences (NCATS), 2011)
